Test results taken from PubChem BioAssay (Tox21).
Values joined by “and” are separate entries in the source; they are usually repeats but may differ in a detail not shown here. Equal values may be shown once. Records with an inconclusive call do not appear. Some compounds were tested as several samples or in several runs, with calls that do not always agree. Active and inactive are the calls of the source. Unless noted, the call rests on the fitted dose curve; in most records, active means well fitted curve in the direction sought with a large enough effect in the repeat runs; inconclusive means weak or mixed curves; inactive means no such curve, though single readings can be large; an effect the other way counts as inactive or inconclusive.

How the values were obtained:
[1] = target: Thyrotropin receptor (Homo sapiens) (UniProt P16473); experiment: qHTS assay to identify small molecule antagonists of the thyroid stimulating hormone receptor (TSHR) signaling pathway (AID 1259385; calls by dose curve; further: nearly all actives have a fitted effect of over 20% in size)
Sequence of Thyrotropin receptor (Homo sapiens) (P16473 whole entry, looked up): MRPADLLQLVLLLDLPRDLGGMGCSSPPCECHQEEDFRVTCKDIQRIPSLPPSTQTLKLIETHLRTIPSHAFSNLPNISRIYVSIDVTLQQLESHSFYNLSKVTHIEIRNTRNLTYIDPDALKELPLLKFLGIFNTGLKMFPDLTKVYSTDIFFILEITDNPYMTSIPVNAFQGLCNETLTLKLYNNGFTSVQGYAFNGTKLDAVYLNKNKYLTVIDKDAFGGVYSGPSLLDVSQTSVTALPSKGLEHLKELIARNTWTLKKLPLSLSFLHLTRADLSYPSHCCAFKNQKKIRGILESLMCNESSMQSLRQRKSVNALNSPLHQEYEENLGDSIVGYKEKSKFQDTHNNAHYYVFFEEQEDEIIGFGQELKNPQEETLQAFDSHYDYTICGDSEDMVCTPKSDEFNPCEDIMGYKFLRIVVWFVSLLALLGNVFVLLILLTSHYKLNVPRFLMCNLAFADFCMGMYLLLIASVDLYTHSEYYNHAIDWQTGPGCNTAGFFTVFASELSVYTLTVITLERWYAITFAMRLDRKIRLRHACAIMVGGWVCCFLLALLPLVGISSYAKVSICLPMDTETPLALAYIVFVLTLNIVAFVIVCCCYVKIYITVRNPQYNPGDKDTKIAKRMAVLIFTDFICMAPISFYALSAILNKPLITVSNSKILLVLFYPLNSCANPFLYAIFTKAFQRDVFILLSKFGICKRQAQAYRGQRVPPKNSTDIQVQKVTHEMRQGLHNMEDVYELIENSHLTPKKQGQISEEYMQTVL
In short: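 Antagonist mode: compound-treated TSHR-expressing HEK293 cells were stimulated with 1.5 ng/mL TSH (final) in presence of Ro20-1724 for 30 min at RT. HTRF cAMP detection after 1 h; each compound tested at 15 concentrations, triplicate.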

[2] = qHTS assay to identify small molecule agonists of the estrogen receptor alpha (ER-alpha) signaling pathway in the presence of an antagonist - cell viability counter screen (AID 1259386);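 further: cells exposed to compounds for 22 h at 37 °C before the viability read; nearly all actives have a fitted effect of over 30% in size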; further: potency means the concentration at half of the fitted maximal effect
In short: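 Viability counter screen using VM7Luc4E2 (full-length ER-alpha, four ERE-luciferase). The cells were treated with compounds alongside ICI-182,780 10.0nM for 22hr, and live-cell protease fluorescence was quantified with CellTiter-Fluor.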

[3] = target: Progesterone receptor (Homo sapiens) (UniProt P06401); experiment: qHTS assay to identify small molecule agonists of the progesterone receptor (PR) signaling pathway (AID 1346784; calls by dose curve; further: nearly all actives have a fitted effect of over 30% in size)
Sequence of Progesterone receptor (Homo sapiens) (P06401 whole entry, looked up): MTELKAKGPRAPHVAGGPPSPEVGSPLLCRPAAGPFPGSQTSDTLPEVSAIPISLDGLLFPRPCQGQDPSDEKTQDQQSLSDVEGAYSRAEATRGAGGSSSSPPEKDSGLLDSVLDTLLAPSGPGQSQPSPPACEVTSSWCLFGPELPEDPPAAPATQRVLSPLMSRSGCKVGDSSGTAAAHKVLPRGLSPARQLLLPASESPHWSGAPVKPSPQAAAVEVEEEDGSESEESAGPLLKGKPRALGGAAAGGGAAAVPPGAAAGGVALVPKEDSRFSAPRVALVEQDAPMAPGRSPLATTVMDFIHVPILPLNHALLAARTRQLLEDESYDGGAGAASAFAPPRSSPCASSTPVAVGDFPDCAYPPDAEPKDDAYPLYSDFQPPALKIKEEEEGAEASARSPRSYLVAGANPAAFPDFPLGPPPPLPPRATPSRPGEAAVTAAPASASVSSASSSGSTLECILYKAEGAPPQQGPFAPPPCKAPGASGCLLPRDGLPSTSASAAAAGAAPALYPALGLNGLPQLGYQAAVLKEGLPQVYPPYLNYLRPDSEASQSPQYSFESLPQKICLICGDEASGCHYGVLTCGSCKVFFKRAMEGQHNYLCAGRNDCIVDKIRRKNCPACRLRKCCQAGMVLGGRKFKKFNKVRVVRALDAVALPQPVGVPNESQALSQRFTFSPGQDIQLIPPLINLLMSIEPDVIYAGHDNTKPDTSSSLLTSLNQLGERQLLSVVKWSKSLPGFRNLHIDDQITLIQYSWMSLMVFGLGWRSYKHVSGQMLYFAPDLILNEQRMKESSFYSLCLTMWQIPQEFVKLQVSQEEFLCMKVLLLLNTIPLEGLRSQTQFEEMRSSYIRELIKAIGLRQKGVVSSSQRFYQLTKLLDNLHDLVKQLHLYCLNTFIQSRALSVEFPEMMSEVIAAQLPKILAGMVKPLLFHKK
In short: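 Cells (PR-UAS-bla HEK 293T, GripTite) were plated in assay medium containing 2% charcoal-stripped FBS and incubated 6 hr. Test compounds in DMSO were added for 16 hr at 37C. FRET substrate was then loaded for 2 hr at room temperature before fluorescence reading.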

[4] = target: Progesterone receptor (Homo sapiens) (UniProt P06401); experiment: qHTS assay to identify small molecule antagonists of the progesterone receptor (PR) signaling pathway (AID 1346795; active means well fitted inhibition curve with a large enough effect in the signal ratio in the repeat runs, not every such curve was filed as active; the % refers to the signal ratio; further: potency means the concentration at half of the fitted maximal effect)
In short: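 Antagonist mode: compounds tested against 1 nM (final) promegestone stimulation in HEK293T cells expressing PR-UAS-bla reporter, 16 hr at 37C, 5% CO2; beta-lactamase activity detected via B/G FRET substrate after 2 hr at room temperature.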

[5] = qHTS assay to identify small molecule antagonists of the progesterone receptor (PR) signaling pathway - cell viability counter screen (AID 1346798); further: series mostly up to about 92 µM; nearly all actives have a fitted effect of over 50% in size
In short: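 Counter screen for cytotoxicity: viability of PR-UAS-bla HEK293T cells was measured with CellTiter-Glo luminescence following 16 hr compound exposure in the presence of R5020.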

[6] = qHTS assay to identify small molecule agonists of the progesterone receptor (PR) signaling pathway - cell viability counter screen (AID 1346799; calls by dose curve; further: nearly all actives have a fitted effect of over 45% in size)
In short: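 Cells (PR-UAS-bla HEK293T) are plated at 3,000/well in 2% charcoal-stripped FBS medium, rested 6 hr, dosed and incubated 16 hr at 37C. CellTiter-Glo is then added and luminescence measured after 30 min at room temperature.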

[7] = qHTS assay to identify small molecule agonists of the TGF-beta/Smad signaling pathway - cell viability counter screen (AID 1346829); further: top concentration of the series differs between compounds; nearly all actives have a fitted effect of over 45% in size
In short: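 Tox21 qHTS format: SBE-bla HEK 293T cells treated with DMSO-dissolved compounds for 5 hr; CellTiter-Glo luminescence after 30 min at room temperature.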

[8] = qHTS assay to identify small molecule agonists of the TGF-beta/Smad signaling pathway (AID 1346859; active means well fitted activation curve with a large enough effect in the signal ratio in the repeat runs, not every such curve was filed as active; the % refers to the signal ratio; further: series mostly up to about 77 µM)
In short: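 Reporter line: HEK 293T with stably integrated SBE-controlled beta-lactamase. Compound exposure lasts 5 hr at 37 C and 5% CO2; substrate loading follows for 2 hr at room temperature, with emission read at 460 and 530 nm.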

[9] = Human pregnane X receptor (PXR) small molecule agonists, qHTS cell viability counter screen (AID 1346977); further: nearly all actives have a fitted effect of over 50% in size; further: potency means the concentration at half of the fitted maximal effect
In short: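 Cytotoxicity counter screen run in the same wells as the PXR luciferase assay, using PXR-Luc HepG2 cells in charcoal-stripped serum medium. Viability: CellTiter-Fluor fluorescence after 24hr compound treatment.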

[10] = Caspase-3/7 induction in HepG2 cells by small molecules, qHTS assay (AID 1346978); further: nearly all actives have a fitted effect of over 15% in size
In short: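 Caspase-3/7 induction was measured by Caspase-Glo 3/7 luminescence (30 min, room temperature) after a 17 hr compound exposure of wild-type HepG2 cells seeded at 2,000 per well and pre-incubated 5 hr.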

[11] = Caspase-3/7 induction in CHO-K1 cells by small molecules, qHTS cell viability counter screen (AID 1346979); further: nearly all actives have a fitted effect of over 35% in size; further: potency means the concentration at half of the fitted maximal effect
In short: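 Cytotoxicity counter screen run in parallel with the caspase-3/7 assay: CHO-K1 cells, 16hr compound treatment at 37C, then CellTiter-Fluor for 1hr before fluorescence reading.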

[12] = Caspase-3/7 induction in CHO-K1 cells by small molecules, qHTS assay (AID 1346980); further: nearly all actives have a fitted effect of over 15% in size
In short: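 Luminescent Caspase-Glo 3/7 read (30min, room temperature) quantified apoptosis induction. Cells were wild-type CHO-K1, treated with compound for 17hr at 37 C and 5% CO2.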

[13] = Caspase-3/7 induction in HepG2 cells by small molecules, qHTS cell viability counter screen (AID 1346981); further: nearly all actives have a fitted effect of over 30% in size; further: potency means the concentration at half of the fitted maximal effect
In short: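 Viability determined by CellTiter-Fluor fluorescence in HepG2 wells also used for the luminescent Caspase-Glo 3/7 read. Compounds were present for 16 hr at 37 C, 5% CO2 before reagent addition.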

[14] = target: Nuclear receptor subfamily 1 group I member 2 (Homo sapiens) (UniProt O75469); experiment: Human pregnane X receptor (PXR) small molecule agonists, qHTS assay (AID 1346982); further: nearly all actives have a fitted effect of over 35% in size; further: potency means the concentration at half of the fitted maximal effect
Sequence of Nuclear receptor subfamily 1 group I member 2 (Homo sapiens) (O75469 whole entry, looked up): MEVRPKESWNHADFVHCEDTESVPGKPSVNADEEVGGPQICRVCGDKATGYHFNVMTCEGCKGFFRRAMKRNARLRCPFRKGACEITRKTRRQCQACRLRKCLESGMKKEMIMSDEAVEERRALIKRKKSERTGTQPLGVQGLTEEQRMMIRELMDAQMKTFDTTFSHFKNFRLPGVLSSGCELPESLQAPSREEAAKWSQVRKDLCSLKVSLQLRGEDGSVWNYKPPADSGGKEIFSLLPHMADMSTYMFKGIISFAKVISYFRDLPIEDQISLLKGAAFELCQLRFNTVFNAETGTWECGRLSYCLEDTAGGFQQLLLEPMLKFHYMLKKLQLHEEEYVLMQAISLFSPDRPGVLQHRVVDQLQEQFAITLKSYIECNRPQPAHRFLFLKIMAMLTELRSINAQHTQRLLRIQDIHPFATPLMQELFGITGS
In short: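 Compound-induced hPXR transactivation of a CYP3A4 luciferase reporter was scored in HepG2 PXR-Luc cells over 24 hr at 37 C, 5% CO2, by luminescence.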

[15] = target: Thyrotropin-releasing hormone receptor (Homo sapiens) (UniProt P34981); experiment: qHTS assay to identify small molecule antagonists of the thyrotropin-releasing hormone receptor (TRHR) signaling pathway (AID 1346877; active means well fitted inhibition curve with a large enough effect in the repeat runs, not every such curve was filed as active; further: series mostly up to about 51 µM)
Sequence of Thyrotropin-releasing hormone receptor (Homo sapiens) (P34981 whole entry, looked up): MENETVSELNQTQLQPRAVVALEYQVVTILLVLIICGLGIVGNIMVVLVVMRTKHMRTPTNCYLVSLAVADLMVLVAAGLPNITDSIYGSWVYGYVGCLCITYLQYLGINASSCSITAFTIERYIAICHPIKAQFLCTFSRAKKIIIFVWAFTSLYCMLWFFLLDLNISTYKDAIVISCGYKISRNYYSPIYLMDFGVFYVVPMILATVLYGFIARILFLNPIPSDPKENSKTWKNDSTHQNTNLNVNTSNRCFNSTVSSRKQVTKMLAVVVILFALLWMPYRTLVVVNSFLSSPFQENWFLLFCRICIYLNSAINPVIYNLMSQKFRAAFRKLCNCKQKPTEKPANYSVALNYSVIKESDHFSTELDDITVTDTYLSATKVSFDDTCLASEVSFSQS
In short: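 Following an 18 h incubation at 37 °C and a 2 h calcium dye load, TRHR-HEK293 cells were exposed to compound (5 min, room temperature) and challenged with TRH, 1 nM final.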

[16] = target: Thyrotropin-releasing hormone receptor (Homo sapiens) (UniProt P34981); experiment: qHTS assay to identify small molecule agonists of the thyrotropin-releasing hormone receptor (TRHR) signaling pathway (AID 1346891; calls by dose curve;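 further: HEK293 cells expressing TRHR with calcium dye readout; series mostly up to about 58 µM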)
In short: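 Cells: TRHR-Hek293, seeded and incubated 18 h. Dye loading: 2 h at 37 °C. Compound added from DMSO stock by pin tool. Read-out: kinetic calcium fluorescence over 3 min.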

[17] = target: Nuclear receptor subfamily 1 group I member 2 (Rattus norvegicus) (UniProt Q9R1A7); experiment: Rat pregnane X receptor (rPXR) activation by small molecules, qHTS assay (AID 1346983); conditions: rPXR luciferase reporter cells, One-Glo luminescence, 24 h; max activation: stronger effect = higher value; further: nearly all actives have a fitted effect of over 20% in size
Sequence of Nuclear receptor subfamily 1 group I member 2 (Rattus norvegicus) (Q9R1A7 whole entry, looked up): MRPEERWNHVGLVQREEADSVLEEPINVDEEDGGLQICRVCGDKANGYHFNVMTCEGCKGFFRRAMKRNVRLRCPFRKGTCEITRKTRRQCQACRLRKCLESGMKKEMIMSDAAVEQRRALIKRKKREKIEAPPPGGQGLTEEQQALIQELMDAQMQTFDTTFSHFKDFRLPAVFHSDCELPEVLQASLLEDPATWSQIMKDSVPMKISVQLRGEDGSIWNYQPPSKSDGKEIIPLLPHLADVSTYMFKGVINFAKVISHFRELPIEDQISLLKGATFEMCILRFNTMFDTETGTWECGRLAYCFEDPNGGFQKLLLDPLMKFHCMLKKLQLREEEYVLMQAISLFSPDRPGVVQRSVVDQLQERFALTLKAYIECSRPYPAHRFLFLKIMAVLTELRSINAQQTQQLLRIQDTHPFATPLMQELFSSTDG
In short: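 Luminescent readout (One-Glo luciferase, 30 min room temperature) followed 24 hr compound treatment at 37 C of rPXR cells plated 2,000 per well and preincubated 5hr; qHTS format with compounds delivered in DMSO.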

[18] = target: Nuclear receptor subfamily 1 group I member 2 (Homo sapiens) (UniProt O75469); experiment: CYP3A4 induction through human pregnane X receptor (PXR) by small molecules, qHTS assay (AID 1346984); further: nearly all actives have a fitted effect of over 40% in size; further: potency means the concentration at half of the fitted maximal effect
In short: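 Readings come from a luciferase reporter: DPX-2 cells, which are HepG2 cotransfected with PXR and a CYP3A4-promoter construct, were exposed to test compounds for 24 h at 37C before One-Glo detection.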

[19] = target: Nuclear receptor subfamily 1 group I member 2 (Homo sapiens) (UniProt O75469); experiment: Human pregnane X receptor (PXR) activation by small molecules, qHTS assay (AID 1346985); further: nearly all actives have a fitted effect of over 40% in size; further: potency means the concentration at half of the fitted maximal effect
In short: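 DPX-2 cells (HepG2 co-transfected with a PXR response element and a CYP3A4-promoter luciferase construct) were seeded at 2,000 per well, rested 5 hr at 37C, then exposed to DMSO-dissolved compounds for 24 hr. Activation was read as luciferase luminescence.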

[20] = qHTS assay to identify small molecule antagonists of the TGF-beta/Smad signaling pathway - cell viability counter screen (AID 1346824); further: nearly all actives have a fitted effect of over 50% in size
In short: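 Cytotoxicity counter-screen run in the same wells as the beta-lactamase Smad reporter read: CellTiter-Glo luminescence after 30 min at room temperature. HEK 293T SBE-bla cells had 5 hr compound exposure at 37 C with TGF-beta1 (0.25 ng/mL stock).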
On the % scale 0 is the no-effect control and ±100 the full control effect.

Nc1ccc(Cl)cc1Cl
inactive: Potency [1] | Potency [2] | Potency [3] | Potency [4] | Potency [5] | Potency [6] | Potency [7] | outcome [8] | Potency [9] | Potency [10] | Potency [11] | Potency [12] | Potency [13] | Potency [14]

Cc1ccc(C(=O)c2cc(O)c(O)c([N+](=O)[O-])c2)cc1
active: Potency [2] 27.3 µM and 29.8 µM | Potency [4] 23.7 µM | Potency [9] 21.7 µM | Potency [11] 43.3 µM | Potency [13] 43.3 µM
inactive: Potency [1] | Potency [3] | Potency [5] | Potency [7] | Potency [15] | Potency [16] | Potency [10] | Potency [12]

CN1C(C(=O)Nc2ccccn2)=C(O)c2ccccc2S1(=O)=O
inactive: Potency [1] | Potency [2] | Potency [4] | Potency [5] | Potency [6] | Potency [7] | outcome [8] | Potency [15] | Potency [16] | Potency [9] | Potency [10] | Potency [11] | Potency [12] | max activation [17] -2.52% | Potency [18] | Potency [19]

c1ccc(Nc2ccccc2)cc1
48.5 µM (active) and inactive: Potency [4]
inactive: Potency [1] | Potency [2] | Potency [5] | Potency [6] | Potency [20] | Potency [7] | outcome [8] | Potency [10] | Potency [11] | Potency [12] | Potency [13]
61.1 µM (active) and inactive: Potency [14]

O=S(=O)(O)c1ccc(O)cc1
inactive: Potency [1] | Potency [2] | Potency [3] | Potency [4] | Potency [5] | Potency [6] | Potency [7] | outcome [8] | Potency [9] | Potency [10] | Potency [11] | Potency [12] | Potency [13] | Potency [14] | max activation [17] -1.73% | Potency [18] | Potency [19]

Cc1cccc(N(C)C(=S)Oc2ccc3ccccc3c2)c1
active: Potency [14] 17.2 µM and 11.9 µM | Potency [18] 5.01 µM | Potency [19] 8.91 µM
inactive: Potency [1] | Potency [2] | Potency [3] | Potency [5] | Potency [7] | outcome [8] | Potency [9] | Potency [10] | Potency [11] | Potency [12] | Potency [13] | max activation [17] 2.58%

OC1CCCCCCCCCCC1
61.7 µM (active) and inactive: Potency [14]
inactive: Potency [1] | Potency [2] | Potency [4] | Potency [5] | Potency [6] | Potency [7] | outcome [8] | Potency [15] | Potency [16] | Potency [9] | Potency [10] | Potency [11] | Potency [12]

OCCO
inactive: Potency [1] | Potency [2] | Potency [4] | Potency [5] | Potency [6] | Potency [20] | Potency [7] | outcome [8] | Potency [15] | Potency [16] | Potency [9] | Potency [10] | Potency [11] | Potency [12] | Potency [13] | Potency [14]

CCOC(=O)C(C#N)=C(c1ccccc1)c1ccccc1
active: Potency [14] 24.3 µM and 11.9 µM | Potency [19] 12.6 µM
inactive: Potency [1] | Potency [2] | Potency [3] | Potency [5] | Potency [6] | Potency [20] | Potency [7] | outcome [8] | Potency [9] | Potency [10] | Potency [11] | Potency [12] | Potency [13]

CCCCCCCCCC(=O)OC
inactive: Potency [1] | Potency [2] | Potency [4] | Potency [5] | Potency [6] | Potency [20] | Potency [7] | outcome [8] | Potency [15] | Potency [16] | Potency [9] | Potency [10] | Potency [11] | Potency [12]
47.7 µM (active) and inactive: Potency [14]

O=[N+]([O-])c1ccc2c(c1)Cc1ccccc1-2
active: Potency [14] 48.5 µM and 54.5 µM
inactive: Potency [1] | Potency [2] | Potency [3] | Potency [5] | Potency [6] | Potency [7] | outcome [8] | Potency [9] | Potency [10] | Potency [12]

Cc1c(C(N)=O)cc([N+](=O)[O-])cc1[N+](=O)[O-]
inactive: Potency [1] | Potency [2] | Potency [3] | Potency [4] | Potency [5] | Potency [6] | Potency [7] | outcome [8] | Potency [9] | Potency [10] | Potency [11] | Potency [12] | Potency [13] | Potency [14] | max activation [17] 0.724% | Potency [18] | Potency [19]

CCCc1c(OCCCCc2nn[nH]n2)ccc(C(C)=O)c1O
inactive: Potency [1] | Potency [2] | Potency [3] | Potency [5] | Potency [6] | Potency [7] | Potency [15] | Potency [16] | Potency [9] | Potency [10] | Potency [11] | Potency [12] | Potency [13]
61.1 µM (active) and inactive: Potency [14]
